An excerpt weighted towards active compounds, which were near 0.9% of everything screened.
RECQ1 inh-1: RECQ1 (human) helicase inhibition. RECQ1 DNA unwinding, red fluorescence kinetic read. AID 2549. P46063. 0.54% of 240,000 active. Potency, µM (titrated, usually from 57.3 µM), for the others: top-dose activity, negative = inhibition, usual class: inhibitors;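 also: potency is read from the fitted curve at half-maximal effect; plate controls were vehicle for no effect and no enzyme for full effect; nearly all actives have a fitted effect of over 30% in size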
Target sequence (P46063 whole entry, looked up): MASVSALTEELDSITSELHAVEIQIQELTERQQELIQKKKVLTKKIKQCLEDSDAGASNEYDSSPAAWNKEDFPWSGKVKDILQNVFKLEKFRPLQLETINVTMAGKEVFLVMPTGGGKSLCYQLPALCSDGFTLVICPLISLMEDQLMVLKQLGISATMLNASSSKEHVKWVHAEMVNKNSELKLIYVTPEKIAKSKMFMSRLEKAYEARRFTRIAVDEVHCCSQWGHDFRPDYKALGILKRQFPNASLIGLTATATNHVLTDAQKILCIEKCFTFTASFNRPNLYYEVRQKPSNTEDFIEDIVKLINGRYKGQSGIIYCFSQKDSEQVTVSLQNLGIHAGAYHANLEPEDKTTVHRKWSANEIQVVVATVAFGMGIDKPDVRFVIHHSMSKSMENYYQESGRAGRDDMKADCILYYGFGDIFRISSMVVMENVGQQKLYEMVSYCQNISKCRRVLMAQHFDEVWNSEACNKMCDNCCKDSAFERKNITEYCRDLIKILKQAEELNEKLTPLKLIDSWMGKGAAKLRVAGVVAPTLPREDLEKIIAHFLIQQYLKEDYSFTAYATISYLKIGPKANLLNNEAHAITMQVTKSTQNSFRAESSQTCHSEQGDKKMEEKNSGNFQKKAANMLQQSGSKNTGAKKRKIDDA
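RECQ1T1 50 nM; forked duplex (20 bp + 30-nt ss tails) 200 nM, ATP 2 mM final; pH 8.0, 2 mM MgCl2, 2.5 ug/ml poly(dI-dC); 15 min compound preincubation; discontinuous kinetic read over 2 h at RT.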
APEX1 inh: APE1 (human) endonuclease inhibition; P27695; recombinant APE1, TAMRA/BHQ-2 abasic DNA cleavage fluorescence; Potency, µM (series often up to 65.8 µM), for inactives: at the highest dose activity change, negative = inhibition, usual class: inhibitors; 0.35% of 350,000 active;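 also: potency is read from the fitted curve at half-maximal effect; plate controls were vehicle for no effect and reference inhibitor for full effect; nearly all actives have a fitted effect of over 55% in size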
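Readout is kinetic fluorescence (ex 525, em 598 nm) from cleavage of 50 nM TAMRA/BHQ-2 THF abasic duplex by 0.75 nM APE1, compound added 15 min beforehand at RT.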
BLM inh: inhibitors of human Bloom syndrome helicase BLM | AID 2528 | Potency, µM (top dose mostly 56.1 µM), for the others: at the highest dose activity change, negative = inhibition, hits mostly inhibitors | recombinant BLM DNA unwinding, fluorescence dequenching | 0.2% of 350,000 active;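 also: potency is read from the fitted curve at half-maximal effect; plate controls were vehicle for no effect and no enzyme for full effect; nearly all actives have a fitted effect of over 35% in size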
TDP1 inh: blocks human tyrosyl-DNA phosphodiesterase 1. Q9NUW8. recombinant TDP1, AlphaScreen DNA substrate cleavage. Potency, µM (series often up to 130 µM), inactives show top-dose activity change, negative = inhibition, actives largely listed as inhibitors. 0.28% of 350,000 active. AID 485290; also: potency is read from the fitted curve at half-maximal effect; % is scaled to controls: 0 for no effect and ±100 for the full control effect; nearly all actives have a fitted effect of over 40% in size
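Steps: enzyme plus compound, 15 min RT; add biotin/phosphotyrosine-FITC oligonucleotide (15 nM final), react 5 min; add donor/acceptor beads (10 ug/ml final), 10 min; read AlphaScreen. Tdp1 at 1 nM final.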
GCN5L2 inh-1: blocks human GCN5L2 histone acetyltransferase; Q92830; GCN5L2 HAT assay, ThioGlo1 CoA-SH fluorescence; Potency, µM (series often up to 58.9 µM), without a hit: at the top dose activity change, negative = inhibition, hits mostly inhibitors; 0.21% of 390,000 active; also: potency is read from the fitted curve at half-maximal effect; % is scaled to controls: 0 for no effect and ±100 for the full control effect
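Titration-based screen in which CoA formation is detected via maleimide probe ThioGlo1 (50uM) turning fluorescent on thiol reaction; substrates H3(1-25) 75uM and acetyl-CoA 70uM, GCN5L2 20nM, 20 min incubation at room temperature.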
LMNA splice mod: modulators of lamin A splicing | HeLa LMNA splicing GFP/RFP minigene ratio, 48 h | Potency, µM (doses to about 46.1 µM), inactives show at the highest dose ratio change, negative = inhibition, most hits filed as inhibitors | 0.01% of 200,000 active; active = well fitted inhibition curve with a large enough effect in the signal ratio, with a control signal flat, not every such curve was filed as active; inconclusive = small, poorly fitted or top-dose-only effect, or effect the other way, or a change in a side signal; the % refers to the signal ratio; also: potency is read from the fitted curve at half-maximal effect; % is scaled to controls: 0 for no effect and ±100 for the full control effect
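S3 HeLa stable clones carrying a lamin A-EGFP splicing minigene plus DsRed2 were seeded at 600 cells/well in Opti-MEM with 2% FBS, pin-dosed and incubated 48 h at 37°C. Acumen cytometry (488 nm) gave the GFP/RFP total-intensity ratio.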
RECQ1 conf: confirmation of human RECQ1 helicase inhibitors; shares compounds with RECQ1 inh-1; RECQ1 helicase DNA unwinding, fluorescence; Potency, µM (highest dose often 229 µM), inactives show top-dose activity change, negative = inhibition, hits mostly inhibitors; 28% of 610 active; AID 2708; also: potency is read from the fitted curve at half-maximal effect; % is scaled to controls: 0 for no effect and ±100 for the full control effect; nearly all actives have a fitted effect of over 45% in size
RECQ1 ADP FP: counter-screen for RECQ1 inhibitors: ADP displacement; shares compounds with RECQ1 inh-1; ADP fluorescence polarization displacement counterscreen; Potency, µM (series often up to 228 µM), for the others: top-dose activity change, negative = inhibition, actives largely listed as inhibitors; 27% of 530 active; also: potency is read from the fitted curve at half-maximal effect; % is scaled to controls: 0 for no effect and ±100 for the full control effect; nearly all actives have a fitted effect of over 45% in size
RECQ1 inh-2: RECQ1 helicase inhibition confirmed, round 2; shares compounds with RECQ1 inh-1; recombinant RECQ1 DNA unwinding, red fluorescence; Potency, µM (series often up to 119 µM), for the others: at the top dose activity, negative = inhibition, hits mostly inhibitors; 15% of 1,100 active; AID 504841; also: potency is read from the fitted curve at half-maximal effect; % is scaled to controls: 0 for no effect and ±100 for the full control effect; nearly all actives have a fitted effect of over 50% in size
GCN5L2 inh-2: confirmation of human GCN5L2 histone acetyltransferase inhibitors; shares compounds with GCN5L2 inh-1; GCN5L2 HAT, ThioGlo1 CoA fluorescence, 20 min; Potency, µM, actives largely listed as inhibitors; 70% of 140 active
* marks the source's active call; other numbers are inactive results; ? = inconclusive; . = not tested or not shown; ! = repeats disagree; [ ] = remark or other dose. Unless noted, calls follow the shape of the dose curve; as a rule, active = well fitted curve in the direction sought with a large enough effect; inconclusive = small, poorly fitted or top-dose-only effect, or another doubt; inactive = no such curve, though single readings can be large; an effect the other way counts as inactive or inconclusive.

SMILES | RECQ1 inh-1 | APEX1 inh | BLM inh | TDP1 inh | GCN5L2 inh-1 | LMNA splice mod | RECQ1 inh-2 | others
C[C@H]1CC[C@]2(NC1)O[C@H]1C[C@H]3[C@@H]4CC[C@H]5C[C@@H](O[C@@H]6O[C@H](CO)[C@H](O[C@@H]7O[C@H](CO)[C@@H](O)[C@H](O[C@@H]8OC[C@@H](O)[C@H](O)[C@H]8O)[C@H]7O[C@@H]7O[C@H](CO)[C@@H](O)[C@H](O)[C@H]7O)[C@H](O)[C@H]6O)CC[C@]5(C)[C@H]4CC[C@]3(C)[C@H]1[C@@H]2C | . | -3% | . | . | . | . | .
CC(C)C[C@H](NC(=O)CNC(=O)[C@H](CCC(N)=O)NC(=O)[C@H](Cc1ccc(O)cc1)NC(=O)[C@@H](NC(=O)[C@H](Cc1ccc(O)cc1)NC(=O)CNC(=O)[C@@H](N)CCCN=C(N)N)C(C)C)C(=O)O | -9% | -2% | 0% | 5% | 38% | . | .
CC[C@]1(O)CC(O[C@@H]2CC(N(C)C)C(O)C(C)O2)c2c(cc3c(c2O)C(=O)c2c(O)cccc2C3=O)C1C(=O)OC (stereo partly drawn) | 10µM* | 14µM* | 28% | 9% | -14% | . | . | RECQ1 conf=112µM*;RECQ1 ADP FP=4.5µM*
NCC[C@H](NC(=O)[C@@H](N)CCCN=C(N)N[N+](=O)[O-])C(N)=O | 6% | 1% | 4% | 12% | -17% | . | .
CCc1ccc(N2C(=O)NC(=O)/C(=C\C=C\c3ccco3)C2=O)cc1 | 8.9µM* | ? | -1% | -1% | -13% | . | . | RECQ1 conf=?;RECQ1 ADP FP=50µM*
O=[N+]([O-])c1ccc(NCc2ccccc2)c2nonc12 | 11µM* | -3% | -8% | -3% | -9% | ? | 45µM* | RECQ1 conf=20µM*;RECQ1 ADP FP=2.2µM*
Nc1c(C(=O)NCCc2ccccc2)c2nc3ccccc3nc2n1CCN1CCOCC1 | 8.9µM* | -5% | -13% | 5% | -14% | ? | -17% | RECQ1 conf=-7%[114 µM];RECQ1 ADP FP=-5%[91.9 µM]
COc1ccc(-c2cc(=NCC(=O)O)c3ccccc3o2)cc1 | . | -20% | 5% | . | ? | . | . | GCN5L2 inh-2=32*
O=c1ccc2cc(O[C@H]3OC(CO)C(O)C(O)C3O)c(O)cc2o1 (stereo partly drawn) | -3% | -3% | 2% | -10%[56.1 µM] | ? | . | .
O=C(CSc1ccc(-c2ccco2)nn1)Nc1ccccc1 | 25µM* | ? | -25% | 3% | -8% | . | ?
C=CCOCC1CO1 (stereo not drawn) | -1% | 0% | . | 10% | . | . | .
CC1=C(O)C(=O)[C@H]2O[C@@H]2C1=O | -12% | ? | -1% | 4%[56.1 µM] | 8% | . | .
CC(C)n1c(=O)c(C=Nc2ccc(S(N)(=O)=O)cc2)c(O)n(Cc2ccco2)c1=O | ? | ? | -4% | 4% | 0% | 0% | -13%
Cc1ccccc1NC(=O)CCl | -6% | -1% | 1% | . | -2% | . | .
Cc1ccc(CSc2n[nH]c(N)n2)cc1 | 28µM* | 11% | -8% | 0% | 4% | . | -6%
NC(=O)O | -5% | -4% | -2% | 5% | -17% | . | .
CCN(CC)C(=O)c1ccc2c(c1)C1C(Cl)C(Sc3ccccc3[N+](=O)[O-])CC1C(C(=O)O)N2 (stereo not drawn) | -22% | -11% | -25% | 3% | 13µM* | . | . | RECQ1 conf=?;RECQ1 ADP FP=126µM*
CC[C@@]1(O)CC(O)c2c(cc3c(c2O)C(=O)c2c(O)ccc(O)c2C3=O)C1C(=O)OC (stereo partly drawn) | 4µM* | ? | ? | 8%[56.1 µM] | -3% | . | . | RECQ1 conf=50µM*;RECQ1 ADP FP=0.89µM*
CCN1C[C@]2(COC)[C@H](O)C[C@H](OC)[C@@]34[C@@H]5C[C@@]6(O)[C@H](OC(=O)c7ccccc7)[C@@H]5[C@@](OC(C)=O)([C@@H]([C@H](OC)[C@H]23)[C@@H]14)[C@@H](O)[C@@H]6OC | . | 3% | . | . | . | . | .
CCCn1cc2c3c(cccc31)C1CC(C)CN(C)C1C2 (stereo not drawn) | 3% | 7% | -3% | . | ? | . | .
CN(C)C1C(=O)C(C(N)=O)=C(O)[C@@]2(O)C(=O)C3=C(O)c4c(O)cccc4[C@@](C)(O)C3[C@H](O)C12 (stereo partly drawn) | -3% | 12% | -10% | . | ? | . | .

Compound activity from PubChem.
